Several values for one entry are separate records, joined by “and”; a condition that tells them apart may be missing. Identical values can stand only once. About 1,300 (0.37%) of roughly 350,000 compounds were called active.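 The calls were made as follows: active = mean added fluorescence quench of at least 8% versus neutral control, with both replicates also reaching 8%; inconclusive = only one of the mean or replicate conditions met; inactive = mean below 8% and not both replicates reaching 8%.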 Shown is part of a subset that was picked to be rich in actives.
assay: F508del CFTR correction, initial screen, CFBE line, single point (AID 720511); settings: CFBE cells, YFP halide quenching, at 7.58 µM, active compounds read high, % fluorescence drop versus neutral controls, stimulated with forskolin plus potentiator P3;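 also: cells transiently co-express mutant CFTR-F508del with the halide-sensitive YFP; corrector assay measuring rescue of mutant channel to the surface after 24 h compound exposure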

Activity (quench increase), active:
CCCC(=O)Nc1nc2ccc(NC(=O)c3c(F)c(F)c(OC)c(F)c3F)cc2s1 13.3%
CCc1cc(-c2nnn(CCC3COCCO3)c2CC)ccc1-c1cn(Cc2ccc3ccccc3c2)nn1 (configuration not stated) 8.99%
CC(C)Cc1ccc(-c2cc3nc(NCc4cccc(Cl)c4)ccn3n2)cc1 8.67%
Cc1nnc(NC(=O)CSc2nccn2-c2cccc(C)c2C)s1 8.52%
Oc1ccc2ccccc2c1N=Nc1nccs1 13.5%
CN1C(=O)c2cccc3c(N)ccc(c23)C1=O 23.7%
Cc1cccc(C(=O)NCC(=O)OCC(=O)N(C)CC(=O)Nc2ccccc2Cl)c1 16.8%
CCOc1ccc(-c2cc(C(=O)N/N=C/c3ccc(O)cc3)c3ccccc3n2)cc1 12.2%
CCOC(=O)N1CCN(S(=O)(=O)c2ccc3c(c2)C(C)C(=O)N3)CC1 (configuration not stated) 8.05%
COC(=O)COc1cccc2c(=O)n(CC(=O)NCc3ccccc3)ccc12 11%
COc1ccc2[nH]c3c(C)c4cc[n+](C)cc4c(C)c3c2c1 12.8%
NC(=O)CC(NC(=O)Cc1ccc(Br)cc1)c1ccc(NC2CC3CCC2C3)c([N+](=O)[O-])c1 (configuration not stated) 10.1%
COc1ccc(NC(=O)C2(C)Cc3c(-c4cccc(NC(C)=O)c4)ccnc3O2)cc1 (configuration not stated) 9.41%
O=C(c1[nH]ncc1-c1ccc(Cl)cc1)C1CO1 (configuration not stated) 9.82%
Oc1ccc(/C=N/Nc2nc(-c3ccccc3F)nc3ccccc23)c(O)c1 12.3%

Activity (quench increase), inactive:
COc1ccccc1C#Cc1ccc([C@@H]2[C@@H](CO)N(C(=O)C3CC3)[C@H]2C#N)cc1 2.81%
CC(=O)NC[C@H]1[C@@H](c2ccc(C#CC(C)C)cc2)[C@@H](CO)N1Cc1ccccn1 -0.601%
C[C@@H]1CN([C@H](C)CO)C(=O)Cc2cc(NS(=O)(=O)c3ccc(F)cc3)ccc2O[C@H]1CN(C)C -0.0265%
O=C(C1CCOCC1)N1CC(=O)N2[C@H](CO)[C@@H](c3ccc(C#CC4CCCC4)cc3)[C@H]2C1 -0.867%
COc1ccc(-c2c(C)cc3oc(=O)cc(-c4ccccc4)c3c2C)cc1F 3.75%
O=C(C[C@H]1C=C[C@@H](NC(=O)NC2CCCCC2)[C@@H](CO)O1)NCc1ccc(Cl)cc1 0.0755%
COc1ccc(/C=C2\CCc3ccccc3C2=O)c(OC)c1OC -2.36%
COc1ccc(NC(=O)C2(C)Cc3c(-c4cccc(NC(C)=O)c4)ccnc3O2)cc1OC (configuration not stated) -0.498%
O=C(Cn1c(NCCO)nc2ccccc21)c1ccc(Cl)cc1Cl 1.26%
CCCC(=O)Nc1ccc2c(c1)C(=O)N(C)C[C@@H](OC)[C@H](C)CN(C(C)=O)[C@H](C)CO2 -1.19%
C[C@@H](NC(=O)[C@@H]1[C@@H](CO)[C@@H]2Cn3c(ccc(C4=CCCCC4)c3=O)[C@@H]2N1C)c1ccccc1 1.82%
COCC(=O)N(C)C[C@@H]1Oc2ncc(C#C[C@H](C)O)cc2C(=O)N([C@@H](C)CO)C[C@@H]1C 1.42%
CCC(=O)c1ccc(OCC(=O)OCC(=O)NC2CCCCCC2)cc1 5.07%
COCC(=O)Nc1ccc2c(c1)OC[C@@H](C)N(C(=O)c1ccncc1)C[C@@H](C)[C@@H](OC)CN(C)C2=O -2.81%
CNC[C@H]1Oc2ccc(NC(=O)Nc3ccc(F)cc3)cc2C(=O)N([C@@H](C)CO)C[C@@H]1C 2.71%
O=C(CN1CCOCC1)Nc1cccc([N+](=O)[O-])c1 -2.49%
CN(CC(=O)Nc1ccccc1Cl)C(=O)COc1cccc2c1OC(C)(C)C2 -5.27%
CNC(=O)C[C@@H]1CC[C@@H]2[C@@H](COc3ccc(NC(=O)c4ccc5c(c4)OCO5)cc3C(=O)N2C)O1 0.442%
COc1ccc(NC(=O)Nc2ccc3c(c2)[C@H]2C[C@H](CC(=O)NC4CCCC4)O[C@H](CO)[C@H]2O3)cc1 2.1%
COc1ccc(NC(=O)C/C(C)=N/NC(=O)c2cnccn2)cc1Cl 0.245%
COc1ccccc1-c1cc(NC(C)=O)c2ncc(-c3ccc(F)cc3)n2c1 3.05%
COc1cc(C(=O)NCc2cc3cc(Cl)ccc3n2C)cc(OC)c1OC 2.35%
C[C@@H]1CCCCO[C@@H](CN(C)C(=O)Cc2ccccc2)[C@H](C)CN([C@@H](C)CO)C(=O)c2cc(NC(=O)Nc3ccc(F)cc3)ccc2O1 -1.42%
Cc1ccc(S(=O)(=O)Nc2ccc3c(c2)C(=O)N([C@H](C)CO)C[C@@H](C)[C@H](CN(C)C(=O)Nc2ccc(C(F)(F)F)cc2)OCCCC[C@H](C)O3)cc1 -0.228%
C[C@@H]1CN([C@@H](C)CO)S(=O)(=O)c2ccc(C#Cc3ccccc3)cc2O[C@@H]1CN(C)C(=O)Nc1ccccc1 3.03%
CCOc1ccccc1CNS(=O)(=O)c1cc(-c2cc(C)no2)ccc1C -0.998%
C[C@@H]1CN([C@H](C)CO)C(=O)Cc2cc(NC(=O)NC3CCCCC3)ccc2O[C@H]1CN(C)S(C)(=O)=O 0.525% and 3.05%
CO[C@H]1CN(C)C(=O)c2ccc(NC(=O)c3cccc(F)c3)cc2OC[C@H](C)N(CC2CC2)C[C@@H]1C -0.247%
O=C1Nc2ccccc2C1=NN=Cc1ccco1 -2.93%
CS(=O)(=O)Nc1ccc2c(c1)[C@H]1C[C@H](CC(=O)NCc3ccc(Oc4ccccc4)cc3)O[C@H](CO)[C@H]1O2 4.1%
Nc1c(Cl)cc(S(N)(=O)=O)cc1S(N)(=O)=O -0.405%
COc1ccc2c3c(n(C)c2c1)[C@@H](CO)N(Cc1ccncc1)CC31CN(C(=O)Nc2cccc(F)c2)C1 -1.9%
Cc1cccc(C(=O)OCC(=O)NCC(C)C)c1O 0.752%
C[C@@H]1CN([C@@H](C)CO)C(=O)c2cc(NS(C)(=O)=O)ccc2O[C@@H]1CN(C)C 0.661%
CO[C@@H]1CN(C)C(=O)c2ccc(NS(=O)(=O)c3cccc(Cl)c3)cc2OC[C@H](C)NC[C@H]1C -1.91%
CCC(=O)N1CC2(CN(Cc3cccnc3)C2)c2c(n(C)c3cc(OC)ccc23)[C@@H]1CO -0.0075%
COc1cc(OC)cc(C(=O)NC(C(=O)N2CCC2)C(C)C)c1 (configuration not stated) 1.12%
CCCC#Cc1ccc2c(c1)O[C@@H](CN(C)CC1CC1)[C@@H](C)CN([C@H](C)CO)S2(=O)=O 2.53%
COc1ccc2c3c(n(C)c2c1)[C@@H](CO)N(CC1CC1)CC31CCN(C(=O)c2cccc(F)c2)CC1 -0.0985%
CC1(C(=O)NCc2ccc(F)c(F)c2)Cc2c(-c3ccc4c(c3)OCO4)ccnc2O1 (configuration not stated) 0.827%
COc1ccc2c3c([nH]c2c1)[C@H](CO)N(C(=O)C1CCOCC1)CC31CN(S(C)(=O)=O)C1 -0.365%
COc1cccc(S(=O)(=O)N[C@H]2C=C[C@@H](CC(=O)NCc3ccc(F)cc3)O[C@@H]2CO)c1 -1.9%
NC(=O)CC(NC(=O)Cc1cccc2ccccc12)c1ccc(NCc2cc(F)ccc2F)c([N+](=O)[O-])c1 (configuration not stated) 0.166%
COC(=O)COc1cccc2c(=O)n(CC(=O)NCCc3ccc(OC)c(OC)c3)ccc12 -1.22%
COCCCNc1ccn2nc(-c3ccc(CC(C)C)cc3)cc2n1 2.65%
COc1cccc(-c2ccc3c(c2)[C@H]2[C@H](CCN2C(=O)c2ccc(F)cc2)[C@@H](CO)N3)c1 1.42%
CCOC(=O)c1c(NC(=O)C2CC=CCC2C(=O)O)sc(C)c1CC (configuration not stated) 0.585%
COc1cc(/C=N/NC(=O)c2cc(-c3ccccc3C)nc3ccccc23)cc(OC)c1O -3.23%
C[C@H](CO)N1C[C@H](C)[C@H](CN(C)S(=O)(=O)c2ccc(Cl)cc2)Oc2c(NS(C)(=O)=O)cccc2C1=O 1.05%
COc1cccc(-c2cnc3c(NC(C)=O)cc(-c4cccc(NC(C)=O)c4)cn23)c1 -0.356%
Cc1ccccc1-c1ccc2c(c1)O[C@H](CN(C)C)[C@@H](C)CN([C@H](C)CO)S2(=O)=O 0.748%
CCC1CCC2(CC1)NC(=O)N(CC(=O)Nc1ccc(OC)cc1)C2=O (configuration not stated) 4.71%
Cc1cccc(S(=O)(=O)N2C[C@@H]3[C@H](c4ccccc42)[C@H](CO)N3CC2CCOCC2)c1 -1%
CCOC(=O)N1CCN(S(=O)(=O)c2ccc(Br)cc2)CC1 -1.86%
CCC(=O)N(C)C[C@H]1Oc2cc(C#CC3CC3)ccc2S(=O)(=O)N([C@@H](C)CO)C[C@@H]1C -0.535%
CC(C)NC(=O)N(C)C[C@H]1Oc2ccc(NC(=O)Cn3cnnn3)cc2CC(=O)N([C@H](C)CO)C[C@H]1C -1.17%
CN(CC(=O)Nc1ccc(Cl)cc1)C(=O)CNC(=O)c1ccc2ccccc2c1 -7.73%
